# Source: PubChem BioAssay (NCI)
# About 83,000 compounds went through this panel and 20% of them were active in at least one assay; those are over-represented in the sample as a whole.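 96-well plates, one dose, 48 hours. Percent growth reported; active if below 10.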 Unmarked numbers belong to inactive results. Active and inactive are the calls of the source.
# Columns and labels:
# Experiment in all cases: NCI-60 one-dose screen, 48 h (100 = growth as untreated, 0 = no growth, -100 = all killed)
# Details in all cases: 10 µM unless noted
# [1] = tested on: HCT-15 colon
# [2] = tested on: SNB-75 CNS
# [3] = tested on: SNB-19 CNS
# [4] = tested on: U251 CNS
# [5] = tested on: PC-3 prostate
# [6] = tested on: SK-MEL-5 melanoma
# [7] = tested on: UACC-62 melanoma
# [8] = tested on: LOX IMVI melanoma
# [9] = tested on: SK-MEL-28 melanoma
# [10] = tested on: HT29 colon
SMILES,growth [1],growth [2],growth [3],growth [4],growth [5],growth [6],growth [7],growth [8],growth [9],growth [10] [%]
NC(N)=N/N=C(/c1ccccc1)c1ccccc1F,22%,7.44% (active),30.9%,24.2%,14.1%,15.8%,20.2%,46.3%,63.4%,
CCCCOc1nc2ccc(Cl)cc2cc1/C=C/C(=O)/C=C1/CC(c2cc3cc(Cl)ccc3nc2OCCCC)Nc2ccccc2N1 (configuration not stated),94.1%,86.2%,99.1%,96.4%,,,89.1%,94.4%,105%,
O=C1NCC(=O)N(Cc2ccco2)[C@H]1Cc1ccccc1,98.4%,94.5%,94.5%,88.6%,91%,102%,96.6%,95.6%,107%,
NC(=O)CC1(O)C=C(Br)C(=O)C(Br)=C1,,76.4%,106%,95.6%,,92.7%,108%,86.1%,21.5%,
O=C1CC(c2ccc3c(c2)OCO3)Nc2cc3c(cc21)OCO3 (configuration not stated),14%,14.3%,28.3%,7.39% (active),17.7%,1.16% (active),21%,25.3%,65.6%,
Nc1c(-c2nc3ccccc3c(=O)[nH]2)nnn1-c1ccc(Cl)cc1,93.1%,24.7%,76%,74.6%,85.3%,92.6%,99.1%,107%,81.1%,
COC1(CC[C@@H](C)COC2OC(CO)C(O)C(O)C2O)O[C@H]2C[C@H]3[C@@H]4CC=C5C[C@@H](OC6OC(CO)C(OC7OC(C)C(O)C(O)C7O)C(O)C6OC6OC(C)C(O)C(O)C6O)CC[C@]5(C)[C@H]4CC[C@]3(C)[C@H]2[C@@H]1C (some centres not stated),-88.7% (active),-70.5% (active),-64.1% (active),-98.1% (active),,-65.1% (active),-92.1% (active),-95.9% (active),-95.7% (active),
COc1cc2c(cc1OC)-c1ccc3cc4c(cc3c1N(CCN1CCCC1)C2)OCO4,40.6%,-3.1% (active),-5.63% (active),-55.7% (active),,,36.1%,-79% (active),77.2%,
CCN(CC)CCCNC(=O)c1ccc(N)cc1,101%,95.5%,102%,101%,101%,97.7%,105%,103%,,
CCc1cc(Cc2cc(CC)cc(C(C)(C)C)c2O)c(O)c(C(C)(C)C)c1,13.8%,42.1%,20%,16.3%,15.1%,6.03% (active),25.7%,10.5%,,
c1ccc([P+](CCCc2n(Cc3ccc4ccccc4c3)c3ccccc3[n+]2Cc2ccc3ccccc3c2)(c2ccccc2)c2ccccc2)cc1,85.5%,91%,38.5%,46.5%,,,37.8%,13.8%,37.1%,
CCCCN1CCN(c2ccc3nc(-c4ccc5nc(-c6ccc(OCC)c(OCC)c6)[nH]c5c4)[nH]c3c2)CC1,-30.4% (active),24.1%,,-61.4% (active),-49.1% (active),8.19% (active),17.7%,-81.9% (active),45.8%,
CCCn1nc(-c2ccccc2)c2c(-c3ccccc3)onc2c1=O,61.8%,53%,77.2%,72.9%,73%,79.7%,53.8%,,95.5%,
CN1C[C@@H](c2ccc(Cl)cc2)[C@]2(NC(=S)N(c3ccccc3)C2=O)[C@@]12C(=O)NC1C=CC(Br)=C[C@H]12 (some centres not stated),73.5%,69.6%,86.2%,72.5%,28.1%,64%,74.3%,75.5%,95.4%,
NC(=S)N/N=C/C(=O)O,93.7%,99.2%,108%,102%,70%,103%,106%,93.3%,111%,
O=C1NC(=S)S/C1=C\N1N=C(c2ccc(Cl)cc2)CC1c1ccc(F)cc1 (configuration not stated),78.5%,76.1%,81.7%,68.7%,81.6%,77.8%,73.6%,80.6%,103%,

SMILES,growth [1],growth [2],growth [3],growth [4],growth [5],growth [6],growth [7],growth [8],growth [9],growth [10] [%]
Cc1[nH]c(-c2nc3ccccc3[nH]2)c(C)c1C(=O)NNc1ccc(Cl)cc1,94.1%,87.1%,87.1%,103%,85.6%,98.2%,90.2%,93.6%,99.6%,
COc1cc(C(=O)/C=C/c2c(-c3ccc(F)cc3)nc3ncccn23)cc(OC)c1OC,43.5%,59.2%,88.2%,48.2%,47%,30.5%,52.2%,36.4%,49.2%,
COc1cccc(/C=C2\COc3ccc(O)cc3C2=O)c1OC,45.4%,86.5%,67.4%,54.3%,56.2%,,71%,-19.7% (active),96.6%,
O=C(Oc1ccc[nH]c1=O)c1cc([N+](=O)[O-])cc([N+](=O)[O-])c1,103%,97.1%,114%,109%,,105%,114%,99.5%,122%,
O=S(=O)(NCCNc1cc(-c2c(-c3cccc(O)c3)nc3sccn23)ccn1)c1ccc(Cl)cc1,53.2%,8.44% (active),72.7%,65.9%,49.3%,30.7%,64.8%,63.2%,95.7%,
CC(=O)c1ccc2c(c1)CCN2,105%,93.1%,98.3%,97.1%,98.6%,105%,102%,,109%,
Clc1ccc(-c2nnc(Cn3ccnc3)o2)cc1,94.2%,91.8%,95.5%,106%,97.2%,112%,90.2%,112%,106%,
O=C(NCc1cccnc1)c1cc(-c2csc3c(=O)cc(N4CCOCC4)oc23)cc2c1OCCO2,66.5%,-9.26% (active),47.5%,51.8%,38.6%,39.6%,12.2%,,49%,
CC1=CC(=O)C(C(C)C)=CC1=Nc1cc(Br)c(O)c(Br)c1,21%,27.1%,,5.45% (active),,13.9%,22.7%,24%,42.6%,
Cc1cc(-c2ccc(N(C)C)cc2)c2sc(=O)[nH]c2n1,29.4%,53.2%,55.7%,50.2%,80.8%,,42.5%,51.6%,69%,
CNC(=O)c1cc(Oc2ccc3nc(NC(=O)Nc4cc(C(F)(F)F)cc(C(F)(F)F)c4)sc3c2)ccn1,-4.69% (active),-71.3% (active),2.44% (active),-81.8% (active),-38.9% (active),-47.6% (active),-63.3% (active),-87.5% (active),-71% (active),
COc1cc(-c2ncn(/C=C\c3nnco3)n2)cc(C(F)(F)F)c1,17.6%,4.47% (active),23.3%,14.7%,,-11.8% (active),13.2%,-27.3% (active),6.79% (active),
CS(=O)(=O)c1ccc(-c2nc3cc(Cl)ccc3n2CC(=O)NO)cc1,102%,73.7%,96.4%,93.1%,95.7%,,92.6%,97.9%,100%,
CCOc1ccc(S(=O)(=O)c2ccc(C)cc2)c2c1no[n+]2[O-],,54.7%,87.9%,80.1%,82.1%,72.5%,78.5%,87.1%,104%,52.8
C[C@H]1[C@H](C)CC[C@]2(C(=O)N3CCN(C)CC3)CC[C@]3(C)C(=CC[C@@H]4[C@@]5(C)C/C(=C/c6cccnc6)C(=O)C(C)(C)[C@@H]5CC[C@]43C)[C@H]12,-79.8% (active),-9.56% (active),-95.9% (active),-96% (active),-79.6% (active),-97.6% (active),-74.7% (active),-97.1% (active),-85.7% (active),
